In publication PMC4336329 (PLoS ONE, 2015):
Among all 310,000 compounds or so, about 14,000 (4.5%) showed an effect of 50% or more. The effect is printed as a negative number. This is one part of a sample in which strong results are shown more often than they occur.

target: human ether-à-go-go-related gene (hERG) potassium channel (human, UniProt Q12809); experiment: primary screen, population patch clamp on CHO cells stably expressing hERG; higher = less effect of the substance
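Note: peak tail current of the secondary pulse compared with the same well before compound.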

Chain of human ether-à-go-go-related gene (hERG) potassium channel (Q12809 whole entry, looked up): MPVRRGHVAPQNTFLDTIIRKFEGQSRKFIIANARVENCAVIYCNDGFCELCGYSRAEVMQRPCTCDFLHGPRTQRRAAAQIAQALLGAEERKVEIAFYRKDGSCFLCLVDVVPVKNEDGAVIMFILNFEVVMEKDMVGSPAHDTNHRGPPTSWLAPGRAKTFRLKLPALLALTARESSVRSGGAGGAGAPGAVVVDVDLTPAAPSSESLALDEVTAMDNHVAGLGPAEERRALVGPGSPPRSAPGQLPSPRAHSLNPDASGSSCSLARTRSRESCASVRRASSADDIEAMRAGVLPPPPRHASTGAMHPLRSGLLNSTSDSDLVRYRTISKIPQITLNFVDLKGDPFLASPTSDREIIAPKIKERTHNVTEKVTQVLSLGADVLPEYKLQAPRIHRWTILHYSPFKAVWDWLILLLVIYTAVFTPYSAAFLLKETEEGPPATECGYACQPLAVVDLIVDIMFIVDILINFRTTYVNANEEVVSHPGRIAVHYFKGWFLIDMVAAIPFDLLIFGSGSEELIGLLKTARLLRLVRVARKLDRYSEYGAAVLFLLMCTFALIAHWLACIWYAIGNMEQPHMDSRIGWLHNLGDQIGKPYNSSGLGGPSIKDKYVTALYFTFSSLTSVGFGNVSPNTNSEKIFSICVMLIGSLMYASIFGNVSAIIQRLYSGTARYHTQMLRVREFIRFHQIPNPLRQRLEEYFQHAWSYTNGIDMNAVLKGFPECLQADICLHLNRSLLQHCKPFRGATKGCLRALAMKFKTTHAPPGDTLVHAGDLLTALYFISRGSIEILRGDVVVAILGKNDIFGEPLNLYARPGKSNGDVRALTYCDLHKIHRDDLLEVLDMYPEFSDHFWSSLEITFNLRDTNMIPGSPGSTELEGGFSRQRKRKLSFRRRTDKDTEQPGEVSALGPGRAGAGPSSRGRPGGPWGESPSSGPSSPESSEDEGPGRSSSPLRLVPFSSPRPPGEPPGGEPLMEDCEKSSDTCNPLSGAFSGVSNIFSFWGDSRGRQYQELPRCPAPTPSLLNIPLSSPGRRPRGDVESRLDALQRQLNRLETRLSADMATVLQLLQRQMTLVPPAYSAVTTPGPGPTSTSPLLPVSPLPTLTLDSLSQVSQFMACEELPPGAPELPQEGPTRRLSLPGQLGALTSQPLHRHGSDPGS

SMILES | hERG current change (%, negative = inhibition) at 10uM [%]
O=C(CSc1ccc2nnc(-c3cccnc3)n2n1)Nc1ccc(F)cc1 | -31.5
O=C(NC1CCCC1)C(c1cccs1)N(Cc1ccco1)C(=O)Cn1nnc(-c2cccs2)n1 (centres unmarked) | 2.45
CN(C)c1nc2c(c(=O)[nH]c(=O)n2C)n1CCCc1ccccc1 | -19.1
Cc1cccnc1NC(=O)Nc1ccc(Cl)cc1 | 9.39
COC(=O)C1=C(CCc2ccccc2)NC(=O)NC1c1ccc(Cl)cc1 (centres unmarked) | -9.59
O=C(OCC(=O)N1CCC(c2ccccc2)=N1)c1ccc([N+](=O)[O-])s1 | -34.7
Cc1cccc(NC(=O)CN2C(=O)N/C(=C\c3ccc(-c4cccc(C(=O)O)c4)o3)C2=O)c1 | 19.3
CCCOc1ccc(N2C(=O)CC(N3CCOCC3)C2=O)cc1 (centres unmarked) | -3.38
CCOC(=O)N1CCN(CC(=O)Nc2ccc(F)c(F)c2F)CC1 | 7.7
Cc1c(N(C)C)nc2ccccc2c1N.O=C(O)C(=O)O | -46.5
CC(=O)c1cccc(NCC(=O)Nc2cccc(S(=O)(=O)N3CCCCC3)c2)c1 | -31.6
CCOC(=O)c1cc2c(=O)n3ccccc3nc2n(CC2CCCO2)c1=NC(=O)/C=C/c1ccccc1 (centres unmarked) | -35.7
O=C(CN1CCN(c2ccccc2)CC1)Nc1cccc([N+](=O)[O-])c1 | 2.69
CCOC(=O)c1c(CSc2ccccc2)n(C)c2cc(Br)c(O)c(CN(C)C)c12 | -68.5
COc1ccc(CC2(CO)CCN(C(=O)NCc3ccccc3)CC2)cc1 | -2.8
COc1ccccc1N1CCN(CC(O)COc2ccc3c(C)cc(=O)oc3c2)CC1 (centres unmarked) | -24.7
CCN1CCCC1CN(Cc1cc2ccc(C)cc2[nH]c1=O)C(=S)Nc1cccc(OC)c1 (centres unmarked) | -70.7
Cc1ccc(NC(=O)C2CCN(C(=O)[C@@H]3Cc4ccccc4CN3)CC2)c(C)c1 | -41.4
CC[n+]1c(/C=C/c2ccc(OC)c(OC)c2)ccc2ccccc21.[I-] | 23.5
Cc1cc(C)c(NC(=O)C2CCCN2CCOC(=O)c2cccc([N+](=O)[O-])c2)c(C)c1.Cl (centres unmarked) | -63.2
Cc1ccc(C(=O)/C=C/Nc2ccccn2)cc1 | -1.05
CCn1c(SCc2nc(-c3ccccc3)no2)nc2ccccc21 | -24.6
CCOC(=O)c1[nH]c2ccccc2c1NC(=O)CN(C)C | 7.08

SMILES | hERG current change (%, negative = inhibition) at 10uM [%]
N#CCOC(=O)c1c2c(nc3ccccc13)CCC2 | -23.1
Cc1sc2ncnc(SCC(=O)NC(=O)c3cccn3C)c2c1C | 10.8
Cc1ccc(-c2noc(C3CCCCC3)n2)cc1 | 16.1
O=C(COc1c(Br)cc(Br)cc1Br)N/N=C/c1ccco1 | 14.2
O=C(CO/N=C/c1ccc(Cl)cc1Cl)NNC(=O)c1ccc(Cl)cc1Cl | 3.17
Cn1c(=O)[nH]c(=O)c2c1ncn2CCCc1ccccc1 | 1.26
CN1CCN(CC(O)(c2ccc(Cl)cc2)c2ccc(Cl)cc2)CC1 | -73.3
CC1CCN(C(=O)c2ccc([N+](=O)[O-])o2)CC1 | 4.53
Cc1nc2ccccc2c(=O)n1-c1cc(F)ccc1F | 8.31
CCOC(=O)c1oc2ccccc2c1NC(=O)COc1ccc(F)cc1 | 14
Cc1c(CN(C)Cc2cn(C)nc2-c2ccccc2F)[nH]c2ccccc12 | -6.24
O=C(c1ccccc1)c1ccc(N2CCN(C(=O)c3cccc(F)c3F)CC2)c(F)c1 | -37.9
CCC(=O)N1CCN(c2ccc(NC(=O)COc3cccc(C)c3C)cc2)CC1 | -12
CN(C)S(=O)(=O)c1ccc(Cl)c(NC(=O)CN2CCc3ccccc3C2)c1 | -12.7
O=C(CC1C(=O)NCCN1Cc1ccc(F)cc1)NCCN1CCCc2ccccc21 (centres unmarked) | -66.1
COc1ccc(C(=O)NCC(=O)N2CCN(c3ccc(F)cc3)CC2)cc1 | -1.94
COn1c(-c2ccc(Cl)cc2Cl)nc2ncccc21 | -1.12
Cn1c(SCC(=O)Nc2ccc(F)cc2)nnc1-c1cccnc1 | -11.5
O=C(CN1CCN(S(=O)(=O)c2ccc(Cl)cc2)CC1)NC1CC1 | 1.82
CC1SC2(CN3CCC2CC3)NC1=O (centres unmarked) | 18
O=C(NNS(=O)(=O)c1ccc([N+](=O)[O-])cc1)C(=O)Nc1cccc(C(=O)O)c1 | 11.9
COc1cccc(CN2CCN(CC#Cc3ccccc3)CC2CCO)c1 (centres unmarked) | -30.6
CCc1nc2ccc(C(=O)N3CCN(c4ccc(Cl)cc4)CC3)cc2nc1CC | -6.46

SMILES | hERG current change (%, negative = inhibition) at 10uM [%]
COCCn1c(SCC(=O)N2CC(=O)Nc3ccccc32)nc2ccccc21 | -2.29
O=C(NNC(=O)C12CC3CC(CC(Cl)(C3)C1)C2)c1csc(N2CCOCC2)n1 | -1.63
Cc1ccc(NC(=O)CSc2nnc(Cc3ccccc3)c(=O)[nH]2)c(C)c1 | -51.4
Cc1ccn(CCC(=O)NC2CC(C)(C)Cc3c2cnn3-c2ccccc2C)n1 (centres unmarked) | -25.6
NC(=O)c1ccc(-n2nnnc2SCC(=O)Nc2ccccc2-c2ccccc2)cc1 | -58.1
CCOC(=O)C1C(=O)C=C(c2ccc(Br)cc2)CC1c1ccco1 (centres unmarked) | -23.2
Cc1ccc2cc(CN(CC3CCCO3)C(=S)Nc3ccccc3)c(=O)[nH]c2c1 (centres unmarked) | -37
Cc1cccc(-n2cnc3c(c2=O)c2nc4ccccc4nc2n3Cc2ccco2)c1 | -63.7
COc1ccc(C(CNC(=O)C(C)(C)Oc2ccc(Cl)cc2)N2CCCC2)cc1 (centres unmarked) | -50.1
CN1CCN(S(=O)(=O)c2cccc(C(=O)Nc3cc(Cl)ccc3N3CCOCC3)c2)CC1 | -42.3
Cc1cccc(C(=O)NN2S(=O)(=O)c3ccccc3S2(=O)=O)c1 | 18.2
O=C(c1ccc(C(F)(F)F)cc1)C1CCCN(Cc2ccncc2)C1 (centres unmarked) | -23.7
COc1ccc(-c2c(C#Cc3ccsc3)c3ccccc3n2C)cc1 | -6.31
Cc1cccn2c(CN3CCCN(C=O)CC3)c(C(=O)N(C)CCc3ccccc3)nc12 | 26.6
COc1ccc(C(=O)Nc2ccccc2C)cc1S(=O)(=O)N1CCOCC1 | 2.73
Cc1ccccc1/C=C1\SC(=S)N(/N=C/c2cc([N+](=O)[O-])ccc2O)C1=O | 8.13
COCCNC(=O)C(=O)NCC1OCCN1S(=O)(=O)c1ccc(C)cc1 (centres unmarked) | 15.7
NC(=O)C1CCN(C(=O)Cc2ccc(-c3ccccc3)cc2)CC1 | 1.65
C=CCn1c(SCC(=O)N2CCN(c3ccc(F)cc3)CC2)nnc1-c1cccs1 | -68.9
Cc1cc(C)c(C)c(S(=O)(=O)N2CCN(CC(=O)Nc3ccc([N+](=O)[O-])cc3)CC2)c1C | 15.4
COc1ccc(C)cc1NC(=O)NC1CCCCCCC1 | 21
CC(C)CN(C(=O)COC(=O)c1cccc2ccccc12)c1c(N)n(Cc2ccccc2)c(=O)[nH]c1=O | 6.01
COC(=O)Nc1ccc(S(=O)(=O)N2CCC(Cc3ccccc3)CC2)cc1 | 1.4

SMILES | hERG current change (%, negative = inhibition) at 10uM [%]
C=CCc1ccc(OCCOCCN(C)C)c(OC)c1.O=C(O)C(=O)O | -27.5
O=C(CN1C(=O)NC2(CCCC2)C1=O)N1CCN(C(=O)c2ccco2)CC1 | 4.41
O=C(c1ccco1)N1CCN(Cc2cc(=O)c(OCc3ccccc3)co2)CC1 | -25.5
COc1cc2c(cc1OC)C(C)N(S(=O)(=O)c1cccs1)CC2 (centres unmarked) | -12.9
COc1ccc2c(c1)C(=O)Cc1ccccc1O2 | 0.762
CCCC/C(C)=N\NC(=O)CNS(=O)(=O)c1ccc([N+](=O)[O-])cc1 | -2.14
Cc1cc(=O)oc2cc(NC(=O)C3CC(=O)N(Cc4ccccc4)C3)ccc12 (centres unmarked) | 5.29
O=C(CCCOc1ccc(Cl)cc1)NCCc1ccccc1 | 5.77
CCOc1ccc(/C=N/NC(=O)c2[nH]ncc2Br)c(O)c1 | 4.05
CCOc1ccc(C(=O)C2CCN(C(=O)c3ccc([N+](=O)[O-])cc3)CC2)cc1 | -79.9
CC1CCN(CCC(=O)Nc2ccc(Br)cc2)CC1.Cl | -54.6
COc1ccc(-c2nc(Cn3c(SCc4ccccc4F)nc4ccncc43)c(C)o2)cc1 | 4.5
Nc1cc(=O)[nH]c(SCC(=O)N2CCC(Cc3ccccc3)CC2)n1 | -2.88
Cc1nc(N2CCNCC2)c2c3c(sc2n1)CCCC3 | -2.23
COc1ccc(Cl)cc1NC(=O)C1CCN(C(=O)C2CC(=O)N(c3ccc(C)cc3)C2)CC1 (centres unmarked) | -60.4
CCOC(=O)C1(CCOc2ccccc2)CCN(Cc2cc(OC)c(O)cc2Cl)CC1 | -69.2
COc1ccc(C(=O)C2CCCN(Cc3cnc(N4CCOCC4)s3)C2)c(OC)c1 (centres unmarked) | -46.9
CC1=C(C(=O)Nc2cccc(C(=O)NC3CCCCC3C)c2)SCCO1 (centres unmarked) | -17.8
CCOC(=O)CCCCC(=O)c1[nH]c(=O)[nH]c1C[n+]1ccccc1.[Cl-] | 26.4
Cc1oc2ccccc2c1CNC(=O)N(C)C | 14.2
